# Source: PubChem BioAssay (The Scripps Research Institute Molecular Screening Center)
# MOR-DOR ag-1 – agonists of human mu-delta opioid receptor heterodimerization | P35372+P41143 | cells, OPRM1-OPRD1 heterodimerization, luminescence | activation, % at 9.3 µM | hit rate 0.3% among 340,000 | AID 504326;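 note: 0% = vehicle-treated cells and 100% = reference agonist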
# HGIII-sPLA2 inh – Inhibits HGIII-sPLA2 liposome hydrolysis, primary screen. Q9NZ20. QFRET BODIPY PC-A2 liposome hydrolysis, fluorescence. inhibition, % at 12.2 µM. hit rate 0.56% among 370,000;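 active = inhibition above mean plus 3 SD of compounds lying within the high and low control bounds, cut at about 19% in these data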;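 note: 0% = median of test compound wells and 100% = no enzyme DMSO wells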
# Target sequence (Q9NZ20 whole entry, looked up): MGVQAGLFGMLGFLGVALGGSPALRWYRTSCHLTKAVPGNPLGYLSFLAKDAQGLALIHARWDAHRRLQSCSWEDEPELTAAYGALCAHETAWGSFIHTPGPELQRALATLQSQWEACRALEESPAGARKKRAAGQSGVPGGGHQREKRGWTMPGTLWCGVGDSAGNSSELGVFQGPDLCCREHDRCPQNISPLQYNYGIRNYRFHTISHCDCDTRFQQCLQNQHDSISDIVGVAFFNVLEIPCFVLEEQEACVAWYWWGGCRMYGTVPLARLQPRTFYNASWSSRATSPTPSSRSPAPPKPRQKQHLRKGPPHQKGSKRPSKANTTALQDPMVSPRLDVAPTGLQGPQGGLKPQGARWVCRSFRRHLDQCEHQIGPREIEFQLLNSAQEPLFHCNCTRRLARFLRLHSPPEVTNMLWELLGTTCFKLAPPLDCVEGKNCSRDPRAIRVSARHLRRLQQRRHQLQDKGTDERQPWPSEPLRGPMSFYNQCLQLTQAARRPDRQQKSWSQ
# HTR5A inv ctr – HTR5A inverse agonism, opioid heterodimer counter-screen. HTR5A cell line, luminescence. P47898. hit rate 0.083% among 340,000. inhibition, % at 9.3 µM; in the data active = inhibition mostly above about 23%, no sharp cut-off; inactive = mostly below about 18%;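 note: 0% = cells with DMSO and 100% = no-cell wells with DMSO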
# HTR5A ag ctr – counter-screen for OPRM1-OPRD1 agonists: human HTR5A agonism | hit rate 0.61% among 340,000 | P47898 | AID 504692 | HTR5A agonist assay, luminescence, cell-based | activation, % at 9.3 µM; in the data active = activation mostly above about 9.5%, no sharp cut-off; inactive = mostly below about 7.6%;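 note: 0% = cells with vehicle only and 100% = reference agonist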
# HTR2A ag – mouse HTR2A agonism via beta-arrestin recruitment; activation, % at 7.6 µM; CHO-K1 mHTR2A beta-arrestin complementation, luminescence; percent of 30 µM serotonin response; AID 624169; hit rate 0.66% among 360,000; P35363;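 active = activation above a run cutoff, the mean activation of all tested compounds plus 3 SD, cut at about 14% in these data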;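 note: 0% = plate median of compound wells and 100% = 30 µM serotonin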
# OPRM1-OPRD1 inv – inverse agonists of human mu-delta opioid receptor heterodimerization | inhibition, % at 9.3 µM | P35372+P41143 | hit rate 0.21% among 340,000 | cell-based MOR-DOR heterodimer luminescence, inverse agonism; in the data active = inhibition above about 22%, passing the limit was not always enough;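 note: 0% = cells with DMSO and 100% = wells without cells with DMSO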
# MOR-DOR ag-2 – promotes OPRM1-OPRD1 heterodimerization in HTR5A counter-screen. shares compounds with HTR5A ag ctr. U2OS counter-screen cells, complementation luminescence, 3 h. activation, % at 9.3 µM. hit rate 13% among 800. AID 504913
# HTR5A ag conf – confirmation of human HTR5A agonists; shares compounds with HTR5A ag ctr; HTR5A agonist cell assay, luminescence; activation, % at 9.3 µM; hit rate 17% among 800; in the data active = activation above about 17%;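 note: 0% = cells with vehicle only and 100% = full reference agonist response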
# Starred values were filed as active, the others as inactive; / = no result shown. Only some compounds are listed: those with a hit (about 2.2% of all), similar ones and a draw of the others. Cut-off read from the data, not from the text of the source, unless noted: active = activation above about 18%; inactive = the rest.
SMILES,MOR-DOR ag-1,HGIII-sPLA2 inh,HTR5A inv ctr,HTR5A ag ctr,HTR2A ag,OPRM1-OPRD1 inv,MOR-DOR ag-2,HTR5A ag conf
CCOC(=O)[C@@]12CN(C(=O)OC(C)(C)C)CC=C1N(Cc1ccc(OC)cc1)C(=O)[C@H]2CC(=O)NCCc1ccccc1OC,/,-5,/,/,/,/,/,/
COc1ccc(OC)c(NC(=O)CSc2nc3nc(C)cc(C)n3n2)c1,-2,-8,-41,17*,2,9,0,-3
CCOC(=O)c1c(NC(=O)CSc2n[nH]c(N)n2)sc(CC)c1C,3,-27,-24,17*,2,-19,9,2
Cc1ccc(C)c(C(=O)CCC(=O)Nc2ccc(F)cc2)c1,0,-3,-4,1,0,0,/,/
CC(C(=O)OCC(=O)N1CCN(c2ccccc2)CC1)N1C(=O)c2ccccc2C1=O (stereo unspecified),-6,-5,-47,19*,-12,25,3,1
O=C(OCc1cn(Cc2ccccc2C(F)(F)F)nn1)N1CCOCC1,/,1,/,/,/,/,/,/
CCC(=O)NCCc1cc2cc(C)c(C)cc2[nH]c1=O,-2,-5,-7,3,12,9,/,/
COc1ccc(-c2csc(NC(C)c3nc4cc(C(=O)NCCCO)ccc4n3Cc3ccc(C)cc3)n2)cc1 (stereo unspecified),-1,-1,-143,30*,-4,4,0,38*
O=C(O)c1cccc2c1C(=O)c1ccccc1-2,-3,-2,0,0,-2,13,/,/
Oc1ccc(NC(=S)Nc2ccccc2)cc1,0,1,-18,5,-1,0,/,/
CN(C)CCCN(C(=O)CCS(=O)(=O)c1ccccc1)c1nc2cc3c(cc2s1)OCO3,-2,2,-8,15*,-4,11,4,-1
O=S(=O)(N/N=C\C=C\c1ccccc1)c1ccc(Br)cc1,6,-6,-40,19*,-2,-26,-1,3
Cc1ccc2sc(N(CCCN(C)C)C(=O)CCS(=O)(=O)c3ccccc3)nc2c1C,4,-13,-57,15*,-11,-21,7,10
COc1ccc(-n2c(C)cc(C(=O)COC(=O)c3ccc(O)cc3O)c2C)cc1,11,-13,-12,15*,10,-45,7,10
COc1ccc(C)cc1NC(=O)CSc1nnc(-c2ccc(Br)cc2)o1,2,-1,-17,22*,-1,-9,2,2
O=C(Nc1ccc(C(=O)N2CCCC2)cc1)c1ccccc1[N+](=O)[O-],0,5,26,18*,4,-2,0,5
O=C(Nc1ccc2nc(SCc3ccc(Cl)cc3)sc2c1)c1ccccc1C(=O)N1CCOCC1,7,0,-51,21*,-2,-32,12,6
CCCCN1C[C@@H](COCc2ccccc2)Oc2cccc(F)c2S1(=O)=O,/,-6,/,/,/,/,/,/
S=C(Nc1cc(Cl)cc(Cl)c1)NC(c1ccccc1)c1ccccc1,/,-8,/,/,/,/,/,/
Nc1ccc(C(=O)N/N=C/c2cccc(Oc3ccccc3)c2)cc1,-2,3,-84,23*,-5,14,0,27*
c1ccc(-c2cc(-c3nnc4n3N=C(c3ccc5ccccc5c3)CS4)[nH]n2)cc1,2,-6,-66,15*,4,-12,6,15
O=C1N(c2ccccc2C(F)(F)F)O[C@@]1(c1ccccc1)C1CCCC1,4,9,-78,29*,5,-22,-1,-3
CCCc1[nH]n(-c2ccc([N+](=O)[O-])cc2)c(=O)c1C=NCCc1c[nH]c2ccccc12,1,2,-44,20*,-1,-7,5,5
CCn1c(=N)n(CC(O)c2ccco2)c2ccccc21 (stereo unspecified),-1,6,9,-1,1,5,/,/
COc1ccccc1C(CNc1ncnc2sc(C)c(C)c12)N(C)C (stereo unspecified),0,-7,-4,2,-4,2,/,/
SMILES,MOR-DOR ag-1,HGIII-sPLA2 inh,HTR5A inv ctr,HTR5A ag ctr,HTR2A ag,OPRM1-OPRD1 inv,MOR-DOR ag-2,HTR5A ag conf
O=C(N/N=C/c1cc([N+](=O)[O-])ccc1Cl)c1cc(-c2ccccc2)nc2ccccc12,0,4,-11,16*,-2,1,8,3
COC(=O)c1ccc(CN2C(=O)[C@]3(OCCC=C[C@H]3C)c3cc(OC)ccc32)cc1,/,3,/,/,/,/,/,/
S=C1NCCc2ccccc2C1c1ccccc1 (stereo unspecified),-2,8,5,-5,-5,13,/,/
CC(C)(C)C1CCC(=NNS(=O)(=O)c2ccc(Br)cc2)CC1 (stereo unspecified),0,-4,-73,21*,-4,-1,7,4
Cc1cc(Cl)ccc1NC(=S)N1CCN(Cc2ccc3c(c2)OCO3)CC1,5,3,39,-2,1,-29,/,/
Cc1cccc(-c2cccc3c4c([nH]c23)[C@@H]2C[C@H](N(C)C(=S)Nc3ccc(C#N)cc3)[C@H]([C@H](C)O)CN2CC4)c1,/,6,/,/,/,/,/,/
CN(Cc1ccccc1Cl)C(=O)c1cnccc1C(F)(F)F,-2,-1,-4,15*,1,11,0,3
Cc1[nH]n(-c2ccc([N+](=O)[O-])cc2)c(=O)c1C=NCCc1c[nH]c2ccccc12,1,-1,-100,34*,5,-5,3,10
Cc1ccc(OCCn2c(CCNC(=O)C(C)C)nc3ccccc32)cc1,-2,-2,-55,20*,-11,13,5,11
COc1ccc(C(=O)N2CCN(c3ccccc3Cl)CC2)cc1S(=O)(=O)NC1CC1,0,5,-44,18*,1,0,96*,3
COc1ccc(Nc2nnc(Cc3ccccc3)c(=O)[nH]2)c(OC)c1,2,1,-31,17*,-9,-14,4,-1
COc1ccc(-c2cc3cc(F)ccc3cn2)cc1,5,2,-65,24*,-2,-30,22*,-1
COc1ccc(OC)c(C2SCCN2S(=O)(=O)c2cccc(C(F)(F)F)c2)c1 (stereo unspecified),3,-8,-39,17*,-2,-18,3,-4
O=C(c1cccnc1)N1CCN(S(=O)(=O)c2ccc(F)cc2)CC1,-3,-5,-15,5,-1,15,/,/
NC(=O)c1ncn([C@@H]2O[C@H](C(=O)N[C@H](Cc3ccccc3)C(=O)N3CCN(CC(=O)Nc4ccccn4)CC3)[C@@H](O)[C@H]2O)n1,/,2,/,/,/,/,/,/
O=C(NCCc1ccc(F)cc1)C(=O)NCC1CCCN1S(=O)(=O)c1cccs1 (stereo unspecified),3,1,-40,15*,-2,-19,2,0
